The source of these data is PubChem BioAssay (Tox21).

A number with no mark means an inactive call. Records with an inconclusive call do not appear. Activity calls are given as the source filed them. Unless noted, calls come from the whole dose curve.

Experiment [1] in a line: Nuclear factor erythroid 2-related factor 2/antioxidant responsive element (Nrf2/ARE) small molecule agonists: qHTS cell viability counter screen in human keratinocytes (AID 1919968; active = well fitted curve in the direction sought with a large enough effect in the repeat runs; an effect the other way counts as inactive or inconclusive; note: nearly all actives have a fitted effect of over 55% in size; note: potency is the fitted concentration of half-maximal effect). In a few lines: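 KeratinoSens HaCaT cells, 1,500/well, preincubated 5 h, then exposed to compounds in DMSO for 23 h at 37 C/5% CO2. Viability read as CellTiter-Fluor fluorescence after 1 h, in the same wells as the ARE-luciferase read.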
In general terms: qHTS replaces the single test concentration by a dilution series.

Experiment [2] can be described thus: Nuclear factor erythroid 2-related factor 2/antioxidant responsive element (Nrf2/ARE) small molecule agonists: luciferase reporter gene qHTS assay in human keratinocytes (AID 1919969; note: nearly all actives have a fitted effect of over 35% in size; note: potency is the fitted concentration of half-maximal effect). (In general: In a reporter assay the amount or activity of a reporter protein is the signal.)
The target of experiment [3] is Gonadotropin-releasing hormone receptor (Homo sapiens) (UniProt P30968). In words: Human gonadotropin-releasing hormone receptor (GnRHR) small molecule agonists, calcium flux assay in GnRHR-HEK293 cells (AID 1920063). Note: nearly all actives have a fitted effect of over 35% in size. In a few lines: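 HEK293 cells stably expressing human GnRHR were dye-loaded for 1 h at 37 C. Compound was added in agonist mode and fluorescence (Ex/Em 480/540) recorded kinetically for 3 min. Fifteen concentrations, triplicates.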
On the technique in general: Calcium flux is commonly read through the fluorescence of an indicator in the cells.

In experiment [4] the target is KiSS-1 receptor (Homo sapiens) (UniProt Q969F8). In words: Human kisspeptin (KISS1R) small molecule agonists, calcium flux assay in KISS1R-HEK293 cells (AID 1920064; active = well fitted curve in the direction sought with a large enough effect in the repeat runs; an effect the other way counts as inactive or inconclusive). In a few lines:
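HEK293 cells stably expressing human KISS1R were loaded with calcium dye for 1 h at 37 C, then given compound; fluorescence (Ex/Em 480/540) was read kinetically for 3 min. Fifteen concentrations, triplicate.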

Experiment [5] in a line: G protein-coupled receptor (GPCR) small molecule agonists, calcium flux assay: HEK293 wild type cell line counter screen (AID 1920065). In a few lines:
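Wild-type HEK293 cells plated 18 h, loaded with calcium dye 1 h at 37 C, then compounds added in agonist mode (ATP as positive control). Kinetic fluorescence Ex/Em 480/540 recorded 3 min at 1 sec intervals; 15 concentrations, triplicate.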

Experiment [6] in a line: p53 small molecule agonists, cell-based qHTS assay with human liver microsomes (AID 1963577).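 Note: p53 response element beta-lactamase reporter cells with liver microsomes plus NADPH.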 The method, boiled down:
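Metabolically competent format: test substances, human liver microsomes and NADPH (both 0.5 mg/mL final) incubated with p53RE-bla cells 16 h at 37 C. Beta-lactamase reporter signal then quantified by fluorescence.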

Experiment [7] can be described thus: p53 small molecule agonists, cell-based qHTS assay with rat liver microsomes (AID 1963578). The method, boiled down: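 Each plate received p53RE-bla cells, then compound, then rat liver microsomes and NADPH (both 0.5 mg/mL final). Plates were held 16 h at 37 C, and beta-lactamase activity was detected with LiveBLAzer over 2 h.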
A short description of experiment [8]: p53 small molecule agonists, cell-based qHTS assay with human liver microsomes: qHTS cell viability counter screen (AID 1963579). Note: nearly all actives have a fitted effect of over 45% in size. In a few lines:
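Tox21 library compounds, delivered from DMSO stocks, were tested on p53RE-bla cells together with 0.5 mg/mL human liver microsomes and 0.5 mg/mL NADPH (final) over 16 h at 37 C; CellTiter-Glo luminescence served as the cytotoxicity measure.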

The target of experiment [9] is 5-hydroxytryptamine receptor 2A (Homo sapiens) (UniProt P28223). In words: 5-hydroxytryptamine receptor 2A (HTR2A) small molecule antagonists, cell-based qHTS assay (AID 1963586). Note: nearly all actives have a fitted effect of over 45% in size. In a few lines: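 Antagonist-mode intracellular calcium assay: DOI (4 nM) added after 5 min compound pre-incubation at room temperature to dye-loaded HTR2A-CHO cells. Fluorescence followed for 3 min, sampled every second.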

Experiment [10] has the same target. In words: 5-hydroxytryptamine receptor 2A (HTR2A) small molecule agonists, cell-based qHTS assay (AID 1963587). Note: nearly all actives have a fitted effect of over 30% in size. The method, boiled down:
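CHO cells stably expressing human HTR2A, plated 18 h, loaded with calcium dye 1 h at 37 C. Agonist mode: compounds added and intracellular calcium fluorescence recorded kinetically for 2 min at 1 sec intervals.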

For experiment [11], the target named is Muscarinic acetylcholine receptor M1 (Homo sapiens) (UniProt P11229). The experiment in a line: Cholinergic receptor muscarinic 1 (CHRM1) small molecule antagonists, cell-based qHTS assay (AID 1963588). Note: nearly all actives have a fitted effect of over 40% in size. In a few lines: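 CHRM1-CHO calcium-flux assay, antagonist mode. Cells were seeded 18 h, dye-loaded 1 h at 37 C and given compound for 5 min at RT, then acetylcholine was added at 50nM. FDSS fluorescence was read 3 min; 15 concentrations, three runs.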

For experiment [12] the target is unchanged. In words: Cholinergic receptor muscarinic 1 (CHRM1) small molecule agonists, cell-based qHTS assay (AID 1963589). Note: nearly all actives have a fitted effect of over 35% in size. In a few lines:
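CHO cells stably expressing human CHRM1 were loaded with calcium dye for 1 h at 37 C, then compound was added in agonist mode. Intracellular calcium fluorescence was followed kinetically at 1 s intervals. Fifteen concentrations were tested in three independent runs.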

Experiment [13] in a line: cAMP Responsive Elements (CRE) small molecule agonists, cell-based qHTS assay (AID 1963590). The method, boiled down: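 CRE-bla HEK 293T cells, 2,000/well in DMEM with 10% dialyzed FBS and 25 mM HEPES, pre-incubated 18 h at 37 C, then exposed to compound 3 h at 37 C. Beta-lactamase reporter read with LiveBLAzer B/G FRET substrate after 2 h at room temperature.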
Experiment [14] in a line: cAMP Responsive Elements (CRE) small molecule antagonists, cell-based qHTS assay (AID 1963591; active = well fitted inhibition curve with a large enough effect in the signal ratio in the repeat runs, not every such curve was filed as active; the % refers to the signal ratio). The method, boiled down: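 CRE-bla HEK293T cells plated 18 h, then given compound plus NKH477 at 0.25 uM final for 3 h at 37C. Beta-lactamase reporter read with LiveBLAzer B/G FRET substrate after 2 h at room temperature.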
Experiment [15] deals with D(2) dopamine receptor (Homo sapiens) (UniProt P14416). The experiment in a line: Dopamine D2 receptor (DRD2) small molecule antagonists, cell-based qHTS assay (AID 1963595; active = well fitted inhibition curve with a large enough effect in the signal ratio in the repeat runs, with a control signal flat; the % refers to the signal ratio; note: potency is the fitted concentration of half-maximal effect). The method, boiled down: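 Stable D2 receptor HEK293 line, 24 h after seeding. Compound preincubated 10 min, then quinpirole (12 nM) with forskolin analogue NKH477 (200 nM), 30 min, room temperature. Detection by time-resolved FRET of cAMP.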

The nature of experiment [16]: p53 small molecule agonists, cell-based qHTS assay with rat liver microsomes: qHTS cell viability counter screen (AID 1963580). Note: nearly all actives have a fitted effect of over 45% in size. In a few lines: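 p53RE-bla HCT-116 cells were exposed 16 h at 37 C to compounds with rat liver microsomes (0.5 mg/mL) and NADPH (0.5 mg/mL). Viability was measured in the same wells as ATP content by CellTiter-Glo luminescence.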
Experiment [17] in a line: p53 small molecule agonists, cell-based qHTS assay: qHTS cell viability counter screen (AID 1963581). Note: nearly all actives have a fitted effect of over 45% in size. The method, boiled down:
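p53RE-bla HCT-116 cells, compounds added 5 h after plating and incubated 16 h at 37 C. Cytotoxicity measured in the same wells as intracellular ATP by CellTiter-Glo luminescence after 30 min at room temperature.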

Experiment [18] in a line: p53 small molecule agonists, cell-based qHTS assay (AID 1963582; active = well fitted activation curve with a large enough effect in the signal ratio in the repeat runs, not every such curve was filed as active; the % refers to the signal ratio). The method, boiled down: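 p53RE-bla reporter cells, compounds added in DMSO after 5 h plating, incubated 16 h at 37 C. Beta-lactamase read via 2 h room-temperature LiveBLAzer B/G FRET substrate, fluorescence intensity.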
Experiment [19] concerns the target D(2) dopamine receptor (Homo sapiens) (UniProt P14416). The experiment in a line: Dopamine D2 receptor (DRD2) small molecule agonists, cell-based qHTS assay (AID 1963594). Note: nearly all actives have a fitted effect of over 35% in size. In a few lines:
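HEK293 cells stably expressing human DRD2, pre-treated with PDE inhibitor Ro20-1724 (0.1 mM final) and compound 10 min at room temperature, then stimulated with NKH477 (200nM […]) for 30 min. cAMP read by HTRF (665/620 nm).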

The target of experiment [20] is Beta-2 adrenergic receptor (Homo sapiens) (UniProt P07550). In words: Adrenergic beta2 receptor (ADRB2) small molecule antagonists, cell-based qHTS assay (AID 1963592). Note: series mostly up to about 92 µM; nearly all actives have a fitted effect of over 50% in size. In a few lines: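 Cells (CHO, stable ADRB2 overexpression) incubated 18-20hr at 37C; compounds added from DMSO; agonist mix (1nM isoproterenol, 100uM IBMX, 25uM Ro-20-1724) added; 0.5hr RT; d2-cAMP and anti-cAMP-cryptate added; 1hr RT; 665/615 nm read.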
Sequence of Beta-2 adrenergic receptor (Homo sapiens) (P07550 whole entry, looked up): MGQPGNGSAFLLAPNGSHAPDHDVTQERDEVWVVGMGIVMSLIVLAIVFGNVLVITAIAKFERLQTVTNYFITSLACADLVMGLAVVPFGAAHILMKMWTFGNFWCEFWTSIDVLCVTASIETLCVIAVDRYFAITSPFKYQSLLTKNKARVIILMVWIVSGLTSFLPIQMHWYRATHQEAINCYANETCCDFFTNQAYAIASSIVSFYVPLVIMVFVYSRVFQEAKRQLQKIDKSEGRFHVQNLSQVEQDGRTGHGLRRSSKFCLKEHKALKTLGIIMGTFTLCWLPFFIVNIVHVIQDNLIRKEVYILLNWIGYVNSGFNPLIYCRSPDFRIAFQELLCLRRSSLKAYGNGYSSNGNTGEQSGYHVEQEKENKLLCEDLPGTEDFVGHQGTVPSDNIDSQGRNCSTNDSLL

Sequence of D(2) dopamine receptor (Homo sapiens) (P14416 whole entry, looked up): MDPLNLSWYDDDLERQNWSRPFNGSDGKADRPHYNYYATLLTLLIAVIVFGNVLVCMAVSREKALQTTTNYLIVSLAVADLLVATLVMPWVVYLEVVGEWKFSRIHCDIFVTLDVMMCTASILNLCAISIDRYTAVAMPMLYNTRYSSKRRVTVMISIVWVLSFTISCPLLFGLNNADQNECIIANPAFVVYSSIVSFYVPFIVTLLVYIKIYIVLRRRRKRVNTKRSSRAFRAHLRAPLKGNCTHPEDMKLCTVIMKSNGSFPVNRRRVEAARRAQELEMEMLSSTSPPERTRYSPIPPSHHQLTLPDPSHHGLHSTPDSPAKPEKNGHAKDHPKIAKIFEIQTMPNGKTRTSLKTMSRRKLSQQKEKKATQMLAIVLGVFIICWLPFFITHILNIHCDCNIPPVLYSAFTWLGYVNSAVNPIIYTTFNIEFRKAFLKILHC
Sequence of Muscarinic acetylcholine receptor M1 (Homo sapiens) (P11229 whole entry, looked up): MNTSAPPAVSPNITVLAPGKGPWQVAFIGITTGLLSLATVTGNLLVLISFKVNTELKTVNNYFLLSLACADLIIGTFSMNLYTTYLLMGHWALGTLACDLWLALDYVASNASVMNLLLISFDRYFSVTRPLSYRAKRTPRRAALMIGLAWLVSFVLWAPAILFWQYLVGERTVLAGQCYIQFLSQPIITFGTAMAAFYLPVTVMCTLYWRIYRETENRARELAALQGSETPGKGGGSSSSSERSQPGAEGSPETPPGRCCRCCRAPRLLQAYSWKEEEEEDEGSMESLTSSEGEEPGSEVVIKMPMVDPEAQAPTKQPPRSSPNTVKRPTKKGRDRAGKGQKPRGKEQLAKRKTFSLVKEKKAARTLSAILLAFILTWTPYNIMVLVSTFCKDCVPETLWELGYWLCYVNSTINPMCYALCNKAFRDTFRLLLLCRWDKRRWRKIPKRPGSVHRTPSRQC
Sequence of 5-hydroxytryptamine receptor 2A (Homo sapiens) (P28223 whole entry, looked up): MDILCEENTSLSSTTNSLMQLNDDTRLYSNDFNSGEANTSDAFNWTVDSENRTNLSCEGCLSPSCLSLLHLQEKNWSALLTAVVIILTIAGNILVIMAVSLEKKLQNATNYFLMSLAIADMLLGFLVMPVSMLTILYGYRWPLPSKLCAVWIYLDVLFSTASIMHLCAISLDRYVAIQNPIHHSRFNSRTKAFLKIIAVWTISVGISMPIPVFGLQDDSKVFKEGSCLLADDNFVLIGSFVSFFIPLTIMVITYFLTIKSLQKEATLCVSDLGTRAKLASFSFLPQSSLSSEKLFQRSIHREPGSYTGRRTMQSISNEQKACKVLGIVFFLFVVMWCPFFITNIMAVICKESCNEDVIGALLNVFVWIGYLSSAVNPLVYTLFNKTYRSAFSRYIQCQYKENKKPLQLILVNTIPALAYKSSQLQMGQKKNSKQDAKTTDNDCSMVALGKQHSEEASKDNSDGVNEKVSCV
Sequence of Gonadotropin-releasing hormone receptor (Homo sapiens) (P30968 whole entry, looked up): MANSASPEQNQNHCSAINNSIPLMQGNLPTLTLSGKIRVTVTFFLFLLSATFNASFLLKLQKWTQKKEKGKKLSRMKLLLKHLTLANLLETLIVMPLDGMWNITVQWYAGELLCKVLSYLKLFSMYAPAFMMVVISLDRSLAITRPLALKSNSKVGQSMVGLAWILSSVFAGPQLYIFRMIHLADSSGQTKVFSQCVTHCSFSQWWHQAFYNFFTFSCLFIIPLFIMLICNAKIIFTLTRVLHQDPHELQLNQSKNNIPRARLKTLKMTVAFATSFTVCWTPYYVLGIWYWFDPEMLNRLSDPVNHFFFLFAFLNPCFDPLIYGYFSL
Sequence of KiSS-1 receptor (Homo sapiens) (Q969F8 whole entry, looked up): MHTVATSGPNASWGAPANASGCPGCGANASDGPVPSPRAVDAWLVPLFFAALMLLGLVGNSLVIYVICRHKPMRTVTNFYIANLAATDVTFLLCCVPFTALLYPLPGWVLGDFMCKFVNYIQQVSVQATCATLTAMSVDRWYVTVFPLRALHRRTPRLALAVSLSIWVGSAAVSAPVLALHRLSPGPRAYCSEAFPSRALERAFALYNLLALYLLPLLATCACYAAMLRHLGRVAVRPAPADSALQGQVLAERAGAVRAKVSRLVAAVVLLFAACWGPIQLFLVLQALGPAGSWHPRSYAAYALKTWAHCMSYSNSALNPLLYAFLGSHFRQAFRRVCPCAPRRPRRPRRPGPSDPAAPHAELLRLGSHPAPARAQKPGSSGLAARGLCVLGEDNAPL

Consider `CCCOC(=O)c1ccc(O)cc1`, for which the Potency entry in experiment [1], in [3], in experiment [6], in experiment [7], in experiment [8] and in experiment [9] was “inactive” throughout. Besides, the Potency entry in experiment [10], in experiment [11], in experiment [12], in experiment [13], in experiment [14] and in [15] was “inactive” each time. The Potency in [2] was 27.3 µM (active). Besides, the result in experiment [4] and in experiment [5] was inactive.
With `c1cc[nH]c1`, the Potency result in [1], in experiment [2], in experiment [3], in experiment [6], in experiment [7] and in [16] was “inactive” in each case. The Potency entry in experiment [17], in experiment [18], in experiment [9], in [10], in experiment [11] and in [12] was “inactive” in each case. Also, the Potency result in [13], in [14], in [19] and in experiment [15] was “inactive” in each case. The result in experiment [4] and in experiment [5] was inactive.
With `CC(=O)C1CCCCC1=O` (stereo not drawn), the Potency result in experiment [1], in experiment [2], in experiment [3], in [6], in [7] and in [16] was “inactive” each time. Also, the Potency result in experiment [17], in experiment [18], in experiment [9], in experiment [10], in [11] and in [12] was “inactive” throughout. Moreover, the Potency entry in [13], in experiment [14], in experiment [20] and in experiment [15] was “inactive” each time. Moreover, the result in experiment [4] and in experiment [5] was inactive.
For the molecule `CC(C)CCCCCCc1ccc(OCCOCCO)cc1`, the Potency result in experiment [1], in [2], in experiment [3], in experiment [6], in experiment [7] and in experiment [16] was “inactive” throughout. Moreover, the Potency result in experiment [17], in experiment [18], in experiment [9], in experiment [10], in experiment [11] and in experiment [12] was “inactive” each time. The Potency result in [13], in [14], in experiment [20] and in experiment [19] was “inactive” each time. The result in experiment [4] and in experiment [5] was inactive.
As for `C/C(=N/NC(=O)c1ccncc1)C(=O)O`, the Potency entry in [1], in [2], in experiment [3], in experiment [6], in experiment [7] and in [16] was “inactive” in each case. Moreover, the Potency result in experiment [17], in experiment [18], in [9], in experiment [10], in experiment [11] and in experiment [12] was “inactive” in each case. For the same molecule, the Potency result in experiment [13], in experiment [20], in experiment [19] and in experiment [15] was “inactive” in each case. In addition, the result in [4] and in [5] was inactive.
For the molecule `CN(C)C(=O)C1(N2CCCCC2)CCN(CC[C@@]2(c3ccc(Cl)c(Cl)c3)CN(C(=O)c3ccccc3)CCO2)CC1`, the figures for the Potency in experiment [1] and in [15] were 22.7 µM (active) and 64.1 µM (active), respectively. For the same molecule, the Potency result in experiment [2], in [3], in [6], in experiment [7], in experiment [8] and in [10] was “inactive” in each case. The Potency result in [12] and in [20] was “inactive” each time. The result in [4] and in experiment [5] was inactive.
Consider `CC(C)(C)c1ccccc1`, for which the Potency result in experiment [1], in experiment [2], in [3], in experiment [6], in [7] and in experiment [16] was “inactive” throughout. Moreover, the Potency entry in [17], in experiment [18], in [9], in experiment [10], in experiment [11] and in experiment [12] was “inactive” each time. The Potency entry in experiment [13], in experiment [14], in [20], in [19] and in experiment [15] was “inactive” throughout. The outcome in [4] and in [5] was inactive.
